# Rows were chosen to be rich in hits. Some 3.6% of all compounds tested hit in one or more screens of this group.
# FUS suppressor – qHTS for Suppressors of FUS Proteinopathy: Primary screen using FUS-linked yeast assay | S. cerevisiae FUS-expressing, growth rescue, OD600, 24 h | 0.24% of 390,000 active | Potency, µM (highest dose often 76.6 µM), hits mostly activators;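 note: plate controls were DMSO vehicle for no effect and reference control for full effect; nearly all actives have a fitted effect of over 55% in size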
#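 Absorbance at 600 nm, taken 24hr after compound addition, measured rescue of FUS-yeast growth at 30C. Induction used 2% galactose with seeding at OD 0.005. Controls: CP55940 from 92uM final, DMSO only.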
# aSyn rescue – qHTS of alpha-syn Inhibitors. Yeast expressing alpha-synuclein, growth rescue, BacTiter-Glo, 24 h. Potency, µM (doses to about 46.1 µM), for the others: top-dose growth rescue (activation), actives largely listed as activators. 0.14% of 370,000 active. AID 652106, 2013; note: % of control where 0% means no effect; nearly all actives have a fitted effect of over 65% in size
#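 Screening used galactose-induced yeast with toxic alpha-synuclein levels, exposed to compound for 24 hr at 30 deg C. Cell growth, read with BacTiter-Glo luminescence, gave the measured signal.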
# ClpP mod – qHTS Assay for Activators of ClpP; purified B. subtilis ClpP, FRET peptide cleavage, 20 min; Potency, µM (titrated, usually from 57.5 µM), for the others: at the top dose activity change, negative = active; 1.9% of 340,000 active; active = well fitted falling curve with a large enough effect; inconclusive = small, poorly fitted or top-dose-only effect; inactive = no such curve, though single readings can be large or run the other way; note: the source files actives as falling curves though it sought activators and does not explain the sign; nearly all actives have a fitted effect of over 65% in size
# Target sequence (P80244 whole entry, looked up): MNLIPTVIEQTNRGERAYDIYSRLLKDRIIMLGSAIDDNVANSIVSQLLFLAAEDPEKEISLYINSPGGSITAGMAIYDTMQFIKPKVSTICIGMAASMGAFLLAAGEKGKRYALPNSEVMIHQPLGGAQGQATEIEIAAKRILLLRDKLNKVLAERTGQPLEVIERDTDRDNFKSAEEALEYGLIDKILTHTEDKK
#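 Buffer: 100 mM Tris/HCl pH8, 100 mM KCl, 0.05% low protease BSA, 2.5% glycerol, 0.01% Tween-20. ClpP 10 microg/mL final; 20 min RT; delta FRET normalized to ADEP and DMSO controls.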
# Abeta rescue – qHTS for compounds that reverse cellular toxicity of Amyloid beta (A-beta) peptide in yeast: Primary Screen; yeast expressing A-beta42, growth rescue, OD600, 48 h; response scale: 0% DMSO, 100% iron-clioquinol control; Potency, µM (series often up to 46.1 µM), hits mostly activators; 0.063% of 410,000 active; note: nearly all actives have a fitted effect of over 55% in size
#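 Growth rescue measured by 600 nm absorbance after 48 h yeast culture at 30 C with compound. Values normalized between DMSO and an equimolar ferric chloride plus clioquinol control.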
# TDP43 rescue – qHTS of TDP-43 Inhibitors; TDP-43 expressing yeast growth rescue, BacTiter-Glo, 24 h; Potency, µM (top dose mostly 46.1 µM), without a hit: at the highest dose growth rescue (activation), most hits filed as activators; 1.8% of 410,000 active; AID 652104, 2013; note: % of control where 0% means no effect; nearly all actives have a fitted effect of over 50% in size
#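 Yeast expressing TDP-43 (pregrown in raffinose, seeded at OD600=0.02 in galactose medium) exposed to compounds 24 hr at 30 deg C. Growth read by BacTiter-Glo luminescence; rescue of toxicity appears as increased signal.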
# Mm-Cpn inhibitor – Inhibitors of TCP-1 ring complex (TRiC) of Methanococcus maripaludis (MmCpn): qHTS; Chaperonin Mm-Cpn (Methanococcus maripaludis); purified Mm-Cpn ATPase, ADP Transcreener TR-FRET; Potency, µM (titrated, usually from 76.9 µM), for inactives: at the highest dose activity, negative = inhibition, most hits filed as inhibitors; 0.031% of 330,000 active; AID 504842, 2011; note: % is set by controls: 0 for no effect and ±100 for the full control effect; nearly all actives have a fitted effect of over 80% in size
#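 Measured: ADP formation by purified Mm-CPN. Conditions: 25 nM protein, 10 uM ATP, Tris pH 7.4 with Mg2+, K+ and DTT, 37°C for 30 min. Detection: Transcreener HTRF after 30 min at room temperature.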
# Active calls of the source: *; i = inactive; ? = inconclusive; nt = no result given; [ ] = remark or other dose. Unless noted, calls come from the whole dose curve; as a rule, active = well fitted curve in the direction sought with a large enough effect; inconclusive = small, poorly fitted or top-dose-only effect, or another doubt; inactive = no such curve, though single readings can be large; an effect the other way counts as inactive or inconclusive. Potency is the fitted concentration of half-maximal effect.
SMILES,FUS suppressor,aSyn rescue,ClpP mod,Abeta rescue,TDP43 rescue,Mm-Cpn inhibitor
Cc1cc(C)cc(NC(=O)COC(=O)CCC2CCCC2)c1,i,1%,-3%,i,13µM*,0%
CC(C(=O)NCc1ccccc1)N1C(=O)C2CC=C(Cl)CC2C1=O (stereo not given),i,5%,28µM*,i,9%,2%
Cc1ccc(C2NC(=O)c3c(sc4c3CCN(C)C4)N2)o1 (stereo not given),i,1%,28µM*,i,-18%,-4%
CS(=O)(=O)N1CCC[C@]2(CC[C@@H](CCC#N)O2)C1,i,nt,nt,nt,nt,nt
O=C(COc1ccc2oc(-c3ccccc3)cc(=O)c2c1)NCc1ccco1,i,-5%,35µM*,i,-1%,-2%
Cc1ccccc1NC(=O)c1c(C)[nH]c(=S)c(C#N)c1-c1ccco1,?,-9%,14µM*,i,8%,-20%
Cc1ccccc1CSc1nc2cccnc2n1Cc1ccc(C(=O)NCCc2cccs2)cc1,?,nt,?,i,1%,nt
COC(=O)c1cc2c(ccn2-c2ccc(F)cc2)n1CC(C)C,i,12%,28µM*,i,0%,-1%
CCCCC1Cc2[nH][nH]c(=O)c2C(c2ccc(Cl)cc2)O1 (stereo not given),?,-5%,2%,i,11µM*,nt
CCCNC(=O)CSc1nc(-c2ccc(OC)cc2)cc(C(F)(F)F)n1,i,nt,3.2µM*,i,21%,nt
CCN(CC)c1ccc(/C=N/NC(=O)c2nnn(-c3nonc3N)c2C(C)C)c(O)c1,?,14µM*,nt,14µM*,?,3%
CC1(C)OC(=O)C2(Cc3cc([N+](=O)[O-])ccc3N3CCCCC32)C(=O)O1 (stereo not given),nt,0%,3%,nt,nt,nt
O=C(CCc1ccc(S(=O)(=O)NCc2ccccc2)cc1)NCc1cccnc1,nt,1%,14µM*,i,-24%,1%
CC(=O)N/C(=C/c1ccccc1)c1sc2ccccc2[n+]1CCCCI,nt,-5%,1%,nt,nt,nt
CCCn1c2c(c(O)c(C(=O)Nc3ccc(OC)cc3)c1=O)CCCC2,i,-10%,28µM*,i,-2%,-4%
CCOc1ccccc1NC(=O)c1ccc(OCC)c([N+](=O)[O-])c1,i,-10%,-1%,i,3%,1%
Cc1ccc2c(Sc3ccc(Cl)cc3)c(C(=O)N3CCCCC3)[nH]c2c1,?,nt,1%,i,-12%,nt
COc1ccc2[nH]c(=O)c(CN(CC3CCCO3)C(=O)Nc3ccc(F)cc3)cc2c1 (stereo not given),nt,8%,16µM*,i,2%,1%
Cc1ccc2nc(-c3ccc(NC(=O)COC(=O)c4cncc(Br)c4)cc3)sc2c1,i,1%,nt,i,33%,-6%
CCCOc1ccc(C(=O)Nc2cc(-c3nc4ccccc4[nH]3)ccc2C)cc1,i,nt,-13%,i,13µM*,nt
Cc1ccc(SCCC(=O)OCn2nnc3ccccc3c2=O)cc1,i,4%,nt,i,35µM*,0%
Cc1ccc(Cl)cc1-c1cc(C(=O)NCc2ccco2)[nH]n1,i,4%,1%,i,14µM*,nt
Cc1ccc2nc(-c3ccc(SCC(=O)Nc4ccc5c(c4)OCCO5)nc3)[nH]c2c1,i,-4%,304%,i,1%,?
CC1=C(C(=O)N2CCOCC2)C(c2ccccc2F)C2=C(CC(C)(C)CC2=O)N1 (stereo not given),i,8%,14µM*,i,19%,-1%
O=C(NCc1nnnn1-c1ccc(Cl)cc1)c1ccc(Br)o1,i,-15%,16µM*,i,22%,3%
SMILES,FUS suppressor,aSyn rescue,ClpP mod,Abeta rescue,TDP43 rescue,Mm-Cpn inhibitor
CCOc1ccccc1NC(=O)c1c2c(nc3ccccc13)C(=O)N(C1CCCCC1)C2,?,nt,0%,i,0%,nt
COc1ccc(CNC(=O)CN(c2cc(C(F)(F)F)ccc2Cl)S(C)(=O)=O)cc1,i,nt,-2%,i,12%,nt
Cc1ccc(N2CC(NC(=O)/C=C\c3ccc4c(c3)OCO4)CC2=O)cc1C (stereo not given),i,nt,-8%,i,2%,nt
COc1ccc(Cl)cc1NC(=O)c1c(NCc2cccnc2)sc2c1CCC(C)C2 (stereo not given),i,nt,-1%,i,22µM*,nt
COC(=O)c1cc(NC(=O)NC2CCCCN(Cc3cccc(Cl)c3)C2=O)cc(C(=O)OC)c1 (stereo not given),i,nt,nt,nt,nt,nt
Cc1ccc(OCc2cc(=O)n3ccsc3n2)c(NC(=O)c2ccco2)c1,i,nt,?,i,11%,nt
CCOC(=O)Cn1c(=O)n(CC2CCCO2)c2nc(-c3ccc(C)cc3)nc(C(N)=O)c21 (stereo not given),i,4%,4%,i,11%,nt
Cc1ccc(Cl)cc1NC(=O)COC(=O)CCN1C(=O)C2CC=CCC2C1=O (stereo not given),nt,-1%,25µM*,i,11%,1%
Cc1ccccc1N(C)S(=O)(=O)c1nnc(NC(=O)c2ccccc2F)s1,i,3%,-3%,i,13µM*,-2%
COC1CCCCC1NS(=O)(=O)c1ccc(Cl)cc1 (stereo not given),i,-1%,-1%,i,21%,-3%
OC(c1ccc(F)c(F)c1)c1nc(-c2cnc3ccccc3c2)cs1 (stereo not given),i,10%,?,i,22µM*,nt
O=C(/C=C/c1ccccc1)NC(=S)NNC(=O)c1ccco1,?,3.5µM*,2%,i,11µM*,0%
O=c1cc(-c2ccccc2F)[nH]c2cc3c(cc12)OCO3,nt,-7%,nt,nt,nt,nt
O=C(NCCc1csc(-c2ccccc2)n1)c1cccs1,i,-2%,?,i,?,1%
O=C(Cn1c2ccccc2c(=O)c2ccccc21)Nc1ccccc1F,nt,2%,13µM*,i,15%,-4%
FC(F)Oc1ccc(NC(=S)NC2CCCCCCC2)cc1,i,-9%,nt,11µM*,24%,4%
C=C1C=C(C(F)F)n2ncc(C(=O)Nc3ccc(Br)cc3C(F)(F)F)c2N1,nt,-15%,2%,nt,nt,nt
CN(C)C1(CNC(=O)COc2ccc([N+](=O)[O-])cc2)CCCCC1,i,nt,-2%,i,5%[9.22 µM],nt
CC(Nc1ccccc1)c1cc(Cl)ccc1O (stereo not given),i,1%,-7%,i,7%,2%
CC(=O)Nc1ccc2oc(-c3cc(F)c(F)cc3Cl)nc2c1,i,4%,18µM*,i,?,-20%
